In PubChem BioAssay (NCATS):
Inconclusive results are not listed. A call without a number means that no potency is given here. The source made the active and inactive calls. Calls follow the shape of the dose curve; as a rule, active = well fitted curve in the direction sought with a large enough effect; inconclusive = small, poorly fitted or top-dose-only effect, or another doubt; inactive = no such curve, though single readings can be large; an effect the other way counts as inactive or inconclusive.

What was measured:
[1] = Cell Viability - LYMP1-003 - Assay at 40 hr (AID 964); settings: LYMP1-003 lymphoblastoid viability; series mostly up to 92.2 µM; also: nearly all actives have a fitted effect of over 60% in size; also: potency is read from the fitted curve at half-maximal effect
How it was run: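 Viability is taken as cellular ATP, read by CellTiter-Glo luminescence after 40 h of compound exposure at 37 C. Cells: human lymphoblastoid line LYMP1-003 at 2500/well; AC50 values derived by Hill-equation fitting of concentration-response data.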

[2] = Cell Viability - LYMP2-003 (AID 965); settings: LYMP2-003 lymphoblastoid cell viability; series mostly up to 92.2 µM;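 also: cells exposed to compounds for 24 h before reading; nearly all actives have a fitted effect of over 50% in size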; also: potency is read from the fitted curve at half-maximal effect
How it was run: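 Acute cytotoxicity is scored as a concentration-dependent drop in intracellular ATP, measured by luciferase luminescence in human lymphoblastoid cells treated for 24 hours at 37 C. AC50 values derive from Hill-equation modelling.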

[3] = Cell Viability - LYMP2-009 (AID 968); settings: LYMP2-009 lymphoblastoid cell viability; series mostly up to 92.2 µM; also: nearly all actives have a fitted effect of over 55% in size; also: potency is read from the fitted curve at half-maximal effect
[4] = Cell Viability - LYMP2-011 (AID 969); settings: LYMP2-011 lymphoblastoid cells viability; series mostly up to 92.2 µM; also: nearly all actives have a fitted effect of over 60% in size; also: potency is read from the fitted curve at half-maximal effect
How it was run: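 Cytotoxicity qHTS with ATP content as read-out: lymphoblastoid cells (2500/well) exposed to compound for 24 h at 37 C, then luciferase luminescence measured. Concentration-response data fitted with the standard Hill equation to give AC50.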

[5] = Cell Viability - LYMP2-013 (AID 970); settings: LYMP2-013 lymphoblastoid cells viability; series mostly up to 92.2 µM; also: nearly all actives have a fitted effect of over 55% in size; also: potency is read from the fitted curve at half-maximal effect
How it was run: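 qHTS cytotoxicity: ATP-dependent luminescence (CellTiter-Glo, 30 min room temperature) read after 24 h compound exposure at 37 C of 2500 LYMP2-013 lymphoblastoid cells per well. Concentration-response fitted with Hill equation to give AC50.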

[6] = Cell Viability - LYMP2-015 (AID 971); settings: LYMP2-015 lymphoblastoid cell viability; series mostly up to 92.2 µM; also: nearly all actives have a fitted effect of over 55% in size; also: potency is read from the fitted curve at half-maximal effect
How it was run: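 Cytotoxicity readout: decrease in intracellular ATP (CellTiter-Glo luminescence) in 2500 LYMP2-015 lymphoblastoid cells/well after 24 h compound exposure at 37 C. Concentration-response data fitted with the standard Hill equation to give AC50.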

[7] = Cell Viability - LYMP2-017 (AID 972); settings: LYMP2-017 lymphoblastoid cell viability; series mostly up to 92.2 µM; also: nearly all actives have a fitted effect of over 55% in size; also: potency is read from the fitted curve at half-maximal effect
How it was run: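 CellTiter-Glo luminescence (cellular ATP, 30 min RT) measured cytotoxicity after 24 hr compound treatment at 37 C. Cells were a human lymphoblastoid line, LYMP2-017, plated at 2500/well and incubated 5 hr first; concentration-response fitted with Hill equation for AC50.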

[8] = Cell Viability - LYMP2-021 (AID 974); settings: LYMP2-021 lymphoblastoid cells viability; series mostly up to 92.2 µM; also: nearly all actives have a fitted effect of over 55% in size; also: potency is read from the fitted curve at half-maximal effect
How it was run: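 AC50 values come from Hill-equation fits to CellTiter-Glo luminescence (ATP content), read after 24 hour compound exposure at 37 C of 2500 LYMP2-021 lymphoblastoid cells/well; tetraoctylammonium bromide as positive control.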

[9] = Cell Viability - LYMP2-002 (AID 977); settings: LYMP2-002 lymphoblastoid cell viability, qHTS; series mostly up to 92.2 µM; also: potency is read from the fitted curve at half-maximal effect
How it was run: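 Human lymphoblastoid cells (2500/well) in complete medium were preincubated 5 hr at 37 C, then exposed to compounds for 24 hr at 37 C. Intracellular ATP was read by CellTiter-Glo luminescence; AC50 came from Hill-equation concentration-response fits.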

[10] = Cell Viability - LYMP2-006 (AID 978); settings: LYMP2-006 lymphoblastoid cell viability, qHTS; series mostly up to 92.2 µM; also: nearly all actives have a fitted effect of over 60% in size; also: potency is read from the fitted curve at half-maximal effect
How it was run: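 Concentration-dependent loss of intracellular ATP in a human lymphoblastoid line after 24 hr treatment at 37 C was measured by CellTiter-Glo luminescence, with AC50 values obtained from standard Hill-equation modelling.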

[11] = Cell Viability - LYMP2-007 (AID 979); settings: LYMP2-007 lymphoblastoid cell viability; series mostly up to 92.2 µM;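 also: cells exposed to compound for 24 h before reading; nearly all actives have a fitted effect of over 60% in size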; also: potency is read from the fitted curve at half-maximal effect
How it was run: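 AC50 values come from Hill-equation fits of luminescent intracellular ATP (CellTiter-Glo, 30 min, room temperature) following 24 h compound exposure at 37 C. Cells: LYMP2-007 lymphoblastoid line, 2500 per well, in complete culture medium.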

[12] = Cell Viability - LYMP2-008 (AID 980); settings: LYMP2-008 lymphoblastoid cell viability, qHTS; series mostly up to 92.2 µM; also: nearly all actives have a fitted effect of over 60% in size; also: potency is read from the fitted curve at half-maximal effect
How it was run: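 Cytotoxicity determined from ATP-dependent luciferase luminescence (CellTiter-Glo) following 24 h compound exposure of human lymphoblastoid LYMP2-008 cells at 37 C. Concentration-response data fitted to the Hill equation to give AC50.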

[13] = Cell Viability - LYMP2-010 (AID 981); settings: LYMP2-010 lymphoblastoid cell viability, qHTS; series mostly up to 92.2 µM; also: nearly all actives have a fitted effect of over 55% in size; also: potency is read from the fitted curve at half-maximal effect
How it was run: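 CellTiter-Glo ATP luminescence measured cytotoxicity after 24 h compound exposure at 37 C. LYMP2-010 cells were seeded at 2500/well, with tetraoctylammonium bromide as control; concentration-response curves gave AC50 values by the Hill equation.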

[14] = Cell Viability - LYMP2-012 (AID 982); settings: LYMP2-012 lymphoblastoid cell viability qHTS; series mostly up to 92.2 µM; also: potency is read from the fitted curve at half-maximal effect
[15] = Cell Viability - LYMP2-014 (AID 983); settings: LYMP2-014 lymphoblastoid cells, viability qHTS; series mostly up to 92.2 µM; also: nearly all actives have a fitted effect of over 50% in size; also: potency is read from the fitted curve at half-maximal effect
How it was run: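 Intracellular ATP loss, read by luciferase luminescence, measures acute cytotoxicity after 24 h compound exposure of lymphoblastoid LYMP2-014 cells (2500/well, 37 C). Concentration-response data fitted to the Hill equation for AC50.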

[16] = Cell Viability - LYMP2-016 (AID 984); settings: LYMP2-016 lymphoblastoid cell viability, qHTS; series mostly up to 92.2 µM; also: nearly all actives have a fitted effect of over 55% in size; also: potency is read from the fitted curve at half-maximal effect
How it was run: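 Acute toxicity in a Coriell human lymphoblastoid line is scored as loss of intracellular ATP over 24 h of treatment in complete medium. CellTiter-Glo signal is fitted across concentrations with the Hill equation to give AC50.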

[17] = Cell Viability - LYMP2-018 (AID 985); settings: LYMP2-018 lymphoblastoid cells, viability (qHTS); series mostly up to 92.2 µM; also: nearly all actives have a fitted effect of over 50% in size; also: potency is read from the fitted curve at half-maximal effect
How it was run: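 Viability read as CellTiter-Glo luminescence (cellular ATP) after 24 hr compound exposure at 37 C of 2500 LYMP2-018 lymphoblastoid cells/well, pre-plated 5 hr. Hill-equation modelling gave AC50.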

[18] = Cell Viability - LYMP2-004 (AID 966); settings: LYMP2-004 lymphoblastoid cell viability, qHTS; series mostly up to 92.2 µM; also: nearly all actives have a fitted effect of over 65% in size
How it was run: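 AC50 values come from Hill modelling of concentration-dependent loss of intracellular ATP, measured by CellTiter-Glo luminescence. Human LYMP2-004 lymphoblastoid cells (2500/well) were exposed to compound for 24 h at 37 C.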

[19] = Cell Viability - LYMP2-005 (AID 967); settings: LYMP2-005 lymphoblastoid cell viability; series mostly up to 92.2 µM; also: potency is read from the fitted curve at half-maximal effect
How it was run: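 qHTS viability screen in LYMP2-005 cells: 24 h at 37 C with compound, ATP luminescence via CellTiter-Glo, AC50 from Hill curves.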

[20] = Cell Viability - LYMP2-025 (AID 976); settings: LYMP2-025 lymphoblastoid cell viability; series mostly up to 92.2 µM; also: potency is read from the fitted curve at half-maximal effect
How it was run: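 Cytotoxicity read as loss of intracellular ATP (luciferase luminescence) after 24 h compound treatment at 37 C. Uses LYMP2-025 lymphoblastoid cells in 1536-well format; Hill-equation modelling gives AC50; tetraoctylammonium bromide as positive control.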

N[C@@H](Cc1ccc(N(CCCl)CCCl)cc1)C(=O)O
Potency [1]: inactive
Potency [2]: 31.6 µM (active)
Potency [3]: 39.8 µM (active)
Potency [4]: 39.8 µM (active)
Potency [5]: 39.8 µM (active)
Potency [6]: 31.6 µM (active)
Potency [7]: 39.8 µM (active)
Potency [8]: 39.8 µM (active)
Potency [9]: 39.8 µM (active)
Potency [10]: 39.8 µM (active)
Potency [11]: 25.1 µM (active)
Potency [12]: 31.6 µM (active)
Potency [13]: 31.6 µM (active)
Potency [14]: 31.6 µM (active)
Potency [15]: 31.6 µM (active)
Potency [16]: 25.1 µM (active)
Potency [17]: 25.1 µM (active)

Oc1ccc(Cl)cc1Cc1ccccc1
Potency [1]: inactive
Potency [2]: inactive
Potency [18]: inactive
Potency [19]: inactive
Potency [3]: inactive
Potency [4]: inactive
Potency [5]: inactive
Potency [6]: inactive
Potency [7]: inactive
Potency [8]: inactive
Potency [20]: inactive
Potency [9]: inactive
Potency [10]: inactive
Potency [11]: inactive
Potency [12]: inactive
Potency [13]: inactive
Potency [14]: inactive
Potency [15]: inactive
Potency [16]: inactive
Potency [17]: inactive

CCCC(C)(COC(N)=O)COC(=O)NC(C)C (centres undefined)
Potency [1]: inactive
Potency [2]: inactive
Potency [18]: inactive
Potency [19]: inactive
Potency [3]: inactive
Potency [4]: inactive
Potency [5]: inactive
Potency [6]: inactive
Potency [7]: inactive
Potency [8]: inactive
Potency [20]: inactive
Potency [9]: inactive
Potency [10]: inactive
Potency [11]: inactive
Potency [12]: inactive
Potency [13]: inactive
Potency [14]: inactive
Potency [15]: inactive
Potency [16]: inactive
Potency [17]: inactive

Clc1ccc(COC(Cn2ccnc2)c2ccc(Cl)cc2Cl)cc1 (centres undefined)
Potency [2]: inactive
Potency [4]: 79.4 µM (active)
Potency [6]: inactive
Potency [11]: 50.1 µM (active)
Potency [12]: 50.1 µM (active)
Potency [17]: 50.1 µM (active)

NCC(O)c1ccc(O)cc1 (centres undefined)
Potency [1]: inactive
Potency [2]: inactive
Potency [18]: inactive
Potency [19]: inactive
Potency [3]: inactive
Potency [4]: inactive
Potency [5]: inactive
Potency [6]: inactive
Potency [7]: inactive
Potency [8]: inactive
Potency [20]: inactive
Potency [9]: inactive
Potency [10]: inactive
Potency [11]: inactive
Potency [12]: inactive
Potency [13]: inactive
Potency [14]: inactive
Potency [15]: inactive
Potency [16]: inactive
Potency [17]: inactive

CC(=O)Oc1ccccc1C(=O)Nc1ncc([N+](=O)[O-])s1
Potency [1]: 12.6 µM (active)
Potency [19]: 31.6 µM (active)
Potency [4]: 50.1 µM (active)
Potency [5]: 39.8 µM (active)
Potency [8]: 39.8 µM (active)
Potency [20]: 31.6 µM (active)
Potency [9]: 31.6 µM (active)
Potency [12]: 31.6 µM (active)
Potency [13]: 39.8 µM (active)
Potency [14]: 39.8 µM (active)
Potency [16]: 39.8 µM (active)
Potency [17]: 39.8 µM (active)

CNCC(O)c1ccc(O)cc1 (centres undefined)
Potency [1]: inactive
Potency [2]: inactive
Potency [18]: inactive
Potency [19]: inactive
Potency [3]: inactive
Potency [4]: inactive
Potency [5]: inactive
Potency [6]: inactive
Potency [7]: inactive
Potency [8]: inactive
Potency [20]: inactive
Potency [9]: inactive
Potency [10]: inactive
Potency [11]: inactive
Potency [12]: inactive
Potency [13]: inactive
Potency [14]: inactive
Potency [15]: inactive
Potency [16]: inactive
Potency [17]: inactive

C[C@]12C/C(=C/O)C(=O)C[C@@H]1CC[C@@H]1[C@@H]2CC[C@@]2(C)[C@H]1CC[C@]2(C)O
Potency [19]: inactive
Potency [8]: 63.1 µM (active)
Potency [20]: inactive
Potency [13]: 50.1 µM (active)
